Measured values published in PubChem BioAssay (NCI).
About 83,000 compounds went through this panel and 20% of them were active in at least one assay; those are over-represented in the sample as a whole.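 Plates (96-well) were seeded with cells, treated with compound at one concentration, and incubated for 48 hours before percent growth was determined.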 The source made the active and inactive calls. The calls were made as follows: active = growth percent below 10; inactive = the rest.

The compounds below were run on UO-31 renal (assay: NCI-60 one-dose screen, 48 h (100 = growth as untreated, 0 = no growth, -100 = all killed)). Conditions: 10 µM unless noted.
CCOC(=O)c1sc(/N=C2\NC(=O)/C(=C/c3ccc(N4CCN(C)CC4)cc3)S2)nc1C was tested, and the growth was 84.6% (inactive).
Cc1cc(C)c2nc(Nc3nc(C)c(C)c(=O)[nH]3)nc(C)c2c1 was tested, and the growth was 11.1% (inactive).
With CCOC(=O)C1=C(C)n2nc(CC#N)c(C#N)c2NC1c1ccc(Cl)cc1 (centres undefined) the growth was 73.3% (inactive).
COc1ccc2oc(=O)cc(-c3nc4ccc(N)cc4[nH]3)c2c1 was tested, and the growth was 44.9% (inactive).
CCOC(=O)NCCc1nc2c([nH]1)c(=O)n(C)c(=O)n2C was tested, and the growth was 83.3% (inactive).
For NC(=O)C(O)(c1ccccc1)c1ccccc1, the growth was 93.8% (inactive).
With O=C1Nc2ccc(Cl)cc2/C1=N/c1nc(-c2ccc(F)cc2)cs1 the growth was 50.4% (inactive).
With Cc1nnc(/N=C2\NC(=O)/C(=C/c3ccsc3)S2)s1 the growth was 81.2% (inactive).
With N#Cc1ccc(C2C3=C(CCCC3=O)OC3=C2C(=O)c2ccccc2C3=O)cc1 (centres undefined) the growth was 85.8% (inactive).
For COCCOCCOCc1n(Cc2ccc3ccccc3c2)c2ccccc2[n+]1Cc1ccc2ccccc2c1, the growth was 81.9% (inactive).
For CC1(C)CC[C@]2(c3nnc(-c4ccncc4)o3)CC[C@]3(C)C(=CC[C@@H]4[C@@]5(C)CCC(=O)C(C)(C)[C@@H]5CC[C@]43C)[C@@H]2C1, the growth was 77.5% (inactive).
In the case of O=c1[nH]c(-c2cccc(F)c2)cc2cc(F)ccc12, the growth is reported as 55.8% (inactive).
For Cc1ccccc1NC(=O)c1sc2nc(C)c(C(C)O)cc2c1N (centres undefined), the growth was 69.6% (inactive).
For O=C1NN(c2ccccc2)C(c2ccc(Cl)cc2)N2CCC[C@H]12 (some centres undefined), the growth was 85.3% (inactive).
With COc1ccc(Nc2cc(NC(=O)CNc3cc(OC)c(Cl)c(OC)c3Cl)ncn2)cc1 the growth was 59.6% (inactive).
For O=C(Nc1nc(-c2ccccc2Cl)cs1)c1cc(-c2ccc(Br)cc2)nc2ccccc12, the growth was 42% (inactive).
With Cn1cc(-c2ccc3c(c2)ncn3-c2ccc(CC(=O)Nc3cc(C(C)(C)C)on3)cc2)cn1 the growth was 3.88% (active).
In the case of CCOC(=O)CC[C@H](NC(=O)c1ccc(NC)c2ccccc12)C(=O)OCC, the growth is reported as 93.8% (inactive).
CCO/C=N/S(=O)(=O)c1cc2c(cc1Cl)NC=NS2(=O)=O was tested, and the growth was 89.1% (inactive).
With C#Cc1ccccc1NC(=O)c1sc2nc3c(cc2c1N)CCCCC3 the growth was 85.4% (inactive).
In the case of COc1ccc(NC(=O)Nc2ccc(Nc3nc(C)cc(Nc4ccc(C)cc4)n3)cc2)cc1, the growth is reported as -90.5% (active).
C[C@]12CC[C@@H]3c4ccc(O)cc4CC[C@H]3[C@@H]1C[C@H](O)C2 was tested, and the growth was 71.4% (inactive).
For O=CN1N=C(c2ccc(Cl)cc2)CC1c1cccc(Nc2ccnc3cc(C(F)(F)F)ccc23)c1 (centres undefined), the growth was 48.5% (inactive).
In the case of O=[N+]([O-])c1ccc(N=Nc2c(O)c(N=Nc3cc([N+](=O)[O-])cc([N+](=O)[O-])c3O)cc(N=Nc3cc(S(=O)(=O)O)cc4cc(S(=O)(=O)O)cc(O)c34)c2O)cc1, the growth is reported as 83.2% (inactive).
CCOCc1nc2ccccc2c(=O)[nH]1 was tested, and the growth was 92.9% (inactive).
For Nc1n[nH]c2cccc(C#Cc3cccc(NC(=O)c4cc(N5CCOCC5)cc(C(F)(F)F)c4)c3)c12, the growth was 17.5% (inactive).
COc1ccc2[nH]c(=O)c(/C=C/C(=O)c3ccccc3OC)cc2c1 was tested, and the growth was 23.6% (inactive).
N#Cc1c(-c2ccc(F)cc2)nc(N/N=C/c2cccc(O)c2)nc1N1CCOCC1 was tested, and the growth was 45.3% (inactive).
For COc1ccc2[nH]c3nc4cnccc4cc3c2c1, the growth was 71.2% (inactive).
With COc1cc2c(cc1OC)C(Sc1ccc(Cl)cc1)c1c(nc(N)c(C#N)c1N)O2 (centres undefined) the growth was -36.3% (active).
With C=C1C(=O)O[C@H]2[C@H]1CCC(/C=N/c1ncc(Br)cc1N)=C\CC[C@@]1(C)O[C@@H]21 the growth was -72.3% (active).
In the case of CCCCC1=c2c([nH]c3ccc(OC)cc23)=NC2C=CC=NC12 (centres undefined), the growth is reported as 75% (inactive).
In the case of COc1ccc(-c2nc(C#N)c(NCC(c3ccc(Cl)cc3)N3CCCCC3)o2)cc1 (centres undefined), the growth is reported as 72% (inactive).
For CCC[S@@](=O)c1ccc2nc(NC(=O)OC)[nH]c2c1, the growth was 90.9% (inactive).
For CCSc1nc(Cl)c(C#N)c(-c2ccc(F)cc2)n1, the growth was 85.8% (inactive).
With Cc1cccc(C)c1NC(=O)CN(CC(C)C)CC(O)COc1ccccc1 (centres undefined) the growth was 85.8% (inactive).
CCOC(=O)c1ccc(Nc2ncnc3ccc(NC(=O)c4ccccc4)cc23)cc1 was tested, and the growth was 72.6% (inactive).

Each compound was assayed on TK-10 renal in the same assay as above. Conditions: 10 µM unless noted.
CCOC(=O)c1sc(/N=C2\NC(=O)/C(=C/c3ccc(N4CCN(C)CC4)cc3)S2)nc1C was tested, and the growth was 116% (inactive).
In the case of Cc1cc(C)c2nc(Nc3nc(C)c(C)c(=O)[nH]3)nc(C)c2c1, the growth is reported as 17% (inactive).
For CCOC(=O)C1=C(C)n2nc(CC#N)c(C#N)c2NC1c1ccc(Cl)cc1 (centres undefined), the growth was 123% (inactive).
For COc1ccc2oc(=O)cc(-c3nc4ccc(N)cc4[nH]3)c2c1, the growth was 96.5% (inactive).
CCOC(=O)NCCc1nc2c([nH]1)c(=O)n(C)c(=O)n2C was tested, and the growth was 100% (inactive).
NC(=O)C(O)(c1ccccc1)c1ccccc1 was tested, and the growth was 97.3% (inactive).
O=C1Nc2ccc(Cl)cc2/C1=N/c1nc(-c2ccc(F)cc2)cs1 was tested, and the growth was 59.2% (inactive).
In the case of Cc1nnc(/N=C2\NC(=O)/C(=C/c3ccsc3)S2)s1, the growth is reported as 96.7% (inactive).
N#Cc1ccc(C2C3=C(CCCC3=O)OC3=C2C(=O)c2ccccc2C3=O)cc1 (centres undefined) was tested, and the growth was 99.7% (inactive).
For COCCOCCOCc1n(Cc2ccc3ccccc3c2)c2ccccc2[n+]1Cc1ccc2ccccc2c1, the growth was 3.33% (active).
In the case of CC1(C)CC[C@]2(c3nnc(-c4ccncc4)o3)CC[C@]3(C)C(=CC[C@@H]4[C@@]5(C)CCC(=O)C(C)(C)[C@@H]5CC[C@]43C)[C@@H]2C1, the growth is reported as 128% (inactive).
With O=c1[nH]c(-c2cccc(F)c2)cc2cc(F)ccc12 the growth was 58.5% (inactive).
In the case of Cc1ccccc1NC(=O)c1sc2nc(C)c(C(C)O)cc2c1N (centres undefined), the growth is reported as 51.5% (inactive).
O=C1NN(c2ccccc2)C(c2ccc(Cl)cc2)N2CCC[C@H]12 (some centres undefined) was tested, and the growth was 111% (inactive).
With COc1ccc(Nc2cc(NC(=O)CNc3cc(OC)c(Cl)c(OC)c3Cl)ncn2)cc1 the growth was 93.1% (inactive).
With O=C(Nc1nc(-c2ccccc2Cl)cs1)c1cc(-c2ccc(Br)cc2)nc2ccccc12 the growth was 49.4% (inactive).
Cn1cc(-c2ccc3c(c2)ncn3-c2ccc(CC(=O)Nc3cc(C(C)(C)C)on3)cc2)cn1 was tested, and the growth was -8.53% (active).
CCOC(=O)CC[C@H](NC(=O)c1ccc(NC)c2ccccc12)C(=O)OCC was tested, and the growth was 90.6% (inactive).
CCO/C=N/S(=O)(=O)c1cc2c(cc1Cl)NC=NS2(=O)=O was tested, and the growth was 101% (inactive).
C#Cc1ccccc1NC(=O)c1sc2nc3c(cc2c1N)CCCCC3 was tested, and the growth was 117% (inactive).
With COc1ccc(NC(=O)Nc2ccc(Nc3nc(C)cc(Nc4ccc(C)cc4)n3)cc2)cc1 the growth was -95.9% (active).
With C[C@]12CC[C@@H]3c4ccc(O)cc4CC[C@H]3[C@@H]1C[C@H](O)C2 the growth was 96.4% (inactive).
O=CN1N=C(c2ccc(Cl)cc2)CC1c1cccc(Nc2ccnc3cc(C(F)(F)F)ccc23)c1 (centres undefined) was tested, and the growth was 71% (inactive).
In the case of O=[N+]([O-])c1ccc(N=Nc2c(O)c(N=Nc3cc([N+](=O)[O-])cc([N+](=O)[O-])c3O)cc(N=Nc3cc(S(=O)(=O)O)cc4cc(S(=O)(=O)O)cc(O)c34)c2O)cc1, the growth is reported as 98.6% (inactive).
For CCOCc1nc2ccccc2c(=O)[nH]1, the growth was 102% (inactive).
Nc1n[nH]c2cccc(C#Cc3cccc(NC(=O)c4cc(N5CCOCC5)cc(C(F)(F)F)c4)c3)c12 was tested, and the growth was 36.5% (inactive).
With COc1ccc2[nH]c(=O)c(/C=C/C(=O)c3ccccc3OC)cc2c1 the growth was 42% (inactive).
In the case of N#Cc1c(-c2ccc(F)cc2)nc(N/N=C/c2cccc(O)c2)nc1N1CCOCC1, the growth is reported as 63.3% (inactive).
In the case of COc1ccc2[nH]c3nc4cnccc4cc3c2c1, the growth is reported as 111% (inactive).
COc1cc2c(cc1OC)C(Sc1ccc(Cl)cc1)c1c(nc(N)c(C#N)c1N)O2 (centres undefined) was tested, and the growth was -12.6% (active).
In the case of C=C1C(=O)O[C@H]2[C@H]1CCC(/C=N/c1ncc(Br)cc1N)=C\CC[C@@]1(C)O[C@@H]21, the growth is reported as -4.72% (active).
In the case of CCCCC1=c2c([nH]c3ccc(OC)cc23)=NC2C=CC=NC12 (centres undefined), the growth is reported as 115% (inactive).
With COc1ccc(-c2nc(C#N)c(NCC(c3ccc(Cl)cc3)N3CCCCC3)o2)cc1 (centres undefined) the growth was 112% (inactive).
In the case of CCC[S@@](=O)c1ccc2nc(NC(=O)OC)[nH]c2c1, the growth is reported as 91.9% (inactive).
For CCSc1nc(Cl)c(C#N)c(-c2ccc(F)cc2)n1, the growth was 101% (inactive).
For Cc1cccc(C)c1NC(=O)CN(CC(C)C)CC(O)COc1ccccc1 (centres undefined), the growth was 96.9% (inactive).
In the case of CCOC(=O)c1ccc(Nc2ncnc3ccc(NC(=O)c4ccccc4)cc23)cc1, the growth is reported as 65.4% (inactive).
